eIF4H inh – inhibitors of RNA binding by human eIF4H | 290,000 compounds, 0.94% hits | Q15056 | eIF4H fluorescence polarization binding assay | inhibition, % at 35 µM;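 note: calls also rest on retests at 20 µM and on dose response follow-up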
M18AAP inhibitor – PfM18AAP enzyme inhibition; recombinant PfM18AAP, H-Glu-NHMec fluorogenic cleavage; inhibition, % at 7.35 µM; 290,000 compounds, 1.2% hits;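 active = inhibition above the campaign mean inhibition over all tested compounds plus 3 SD, cut at about 28% in these data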;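 note: 0% = plate median of test compound wells and 100% = 2 mM ZnCl2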
PABP polyA inh – blocks human PABP binding to poly(A) RNA. P11940. fluorescence polarization. inhibition, % at 35 µM. 290,000 compounds, 1% hits. AID 2014;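 note: calls also rest on retests at 20 µM and on dose response follow-up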
Target sequence (P11940 whole entry, looked up): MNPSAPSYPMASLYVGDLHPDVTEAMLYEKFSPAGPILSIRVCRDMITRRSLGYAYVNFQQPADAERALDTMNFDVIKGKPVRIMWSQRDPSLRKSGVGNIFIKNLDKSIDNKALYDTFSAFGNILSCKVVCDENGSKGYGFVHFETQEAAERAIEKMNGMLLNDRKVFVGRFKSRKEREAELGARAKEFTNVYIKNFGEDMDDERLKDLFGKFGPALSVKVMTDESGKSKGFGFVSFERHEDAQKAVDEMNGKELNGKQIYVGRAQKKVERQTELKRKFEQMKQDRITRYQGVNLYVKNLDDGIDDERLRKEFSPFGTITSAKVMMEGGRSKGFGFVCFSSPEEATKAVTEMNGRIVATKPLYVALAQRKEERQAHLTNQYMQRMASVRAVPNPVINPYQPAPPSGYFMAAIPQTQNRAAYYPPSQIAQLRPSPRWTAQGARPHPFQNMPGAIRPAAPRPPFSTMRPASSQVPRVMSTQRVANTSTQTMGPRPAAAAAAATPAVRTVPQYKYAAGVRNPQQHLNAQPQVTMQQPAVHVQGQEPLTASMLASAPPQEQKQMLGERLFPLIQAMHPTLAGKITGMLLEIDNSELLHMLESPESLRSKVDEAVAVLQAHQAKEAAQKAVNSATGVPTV
PERK inh – human PERK inhibition, primary cell-based screen | Q9NZJ5 | CHO PERK-DD fusion, SEAP luminescence translation reporter | inhibition, % at 5.6 µM | 220,000 compounds, 0.17% hits | AID 1416;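 active = inhibition above the mean inhibition of all tested compounds plus 3 SD, set separately per screening campaign, cut at about 2.9% in these data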;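 note: PERK kinase domain activated by AP20187 dimerizer at 100 nM; 0% = DMSO with dimerizer and 100% = rapamycin at 8.4 µM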
PABP1 MLLE inh – inhibitors of microRNA-mediated deadenylation, human PABP1 MLLE binding. 360,000 compounds, 0.36% hits. inhibition, % at 20 µM. GST-MLLE / FITC-PAM2 fluorescence polarization; in the data active = inhibition above about 35%, passing the limit was not always enough;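 note: plate controls were DMSO wells with GST-MLLE for no effect and wells lacking GST-MLLE protein for full effect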
eIF4E 4G PPI – eIF4E/eIF4G interaction inhibition in translation initiation. P63073+Q04637. TR-FRET eIF4E-eIF4GI(517-606) binding, 2 h. inhibition, % at 21.7 µM. 220,000 compounds, 0.37% hits. AID 782;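 active = inhibition above about 30%, limit read from the data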;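 note: 0% = full FRET control wells and 100% = background wells lacking eIF4GI fragment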
The depositor's hits bear a star; [ ] = another dose, or the depositor's remark. Most compounds without a hit are left out; they make up all but 2.4% or so of the library. Unless noted, the rule behind the calls is not given here.

`Oc1cc2c(cc1C(c1ccc(Br)cc1)N1CCCC1)OCO2` (stereo unspecified) gave eIF4H inh -14, M18AAP inhibitor 17, PABP polyA inh -25, PERK inh 1, PABP1 MLLE inh 31 and eIF4E 4G PPI 44*.
`O=C(NC(c1ccc(Cl)cc1)c1cc(Cl)c2cccnc2c1O)c1cccnc1` (stereo unspecified) gave eIF4H inh inconclusive, M18AAP inhibitor -7, PABP polyA inh 90*, PERK inh 1, PABP1 MLLE inh -2 and eIF4E 4G PPI 4.
For CCOC(=O)CN1NC2(CCC(C(C)(C)C)CC2)NC1=S (stereo unspecified) the results were eIF4H inh -16, M18AAP inhibitor 0, PABP polyA inh 4, PERK inh 0, PABP1 MLLE inh -58 and eIF4E 4G PPI -2.
Screening C[C@]1(CC/C(=C/CO)CO)[C@H](C=O)CC[C@@]23COC(=O)C2=CCC[C@@H]31 returned PABP1 MLLE inh -2.
CN(C)c1ccc(CC2C(=O)Nc3ccccc32)cc1 (stereo unspecified) was read as eIF4H inh 12, M18AAP inhibitor 31*, PABP polyA inh 5, PERK inh 0, PABP1 MLLE inh 26 and eIF4E 4G PPI 5.
Screening O=C(CNCc1ccccn1)Nc1cc(S(=O)(=O)N2CCCCC2)ccc1Cl returned eIF4H inh 3, M18AAP inhibitor -2, PABP polyA inh 20, PERK inh 0, PABP1 MLLE inh 3 and eIF4E 4G PPI -1.
For COc1ccccc1C(N)=S the results were eIF4H inh 0, M18AAP inhibitor -1, PABP polyA inh 9, PERK inh 1, PABP1 MLLE inh 40* and eIF4E 4G PPI -2.
Screening O=C(O)c1ccccc1-c1ccc(C=c2sc3nc4cc(Br)cnc4n3c2=O)o1 returned PABP1 MLLE inh -133.
COc1cc(/C=N/NC(=O)NC2CCCCC2)cc(OC)c1O was read as eIF4H inh -2, M18AAP inhibitor 29*, PABP polyA inh -14, PERK inh 0, PABP1 MLLE inh -4 and eIF4E 4G PPI -8.
Screening CCCCCCCCCCCCCCCC[n+]1cccc2ccccc21 returned eIF4H inh 2, M18AAP inhibitor 2, PABP polyA inh 1, PERK inh 1, PABP1 MLLE inh -143 and eIF4E 4G PPI 92*[fluorescence artefact?].
`O=C(Nc1cc(Cl)ccc1Cl)C1CC(=O)N(c2ccc(Br)cc2)C1` (stereo unspecified) gave eIF4H inh -5, M18AAP inhibitor -1, PABP polyA inh -17, PERK inh 0, PABP1 MLLE inh 1 and eIF4E 4G PPI 5.
For COc1ccc(CN2CCN(S(=O)(=O)c3ccc(NC(C)=O)cc3)CC2)c(OC)c1OC the results were eIF4H inh 12, M18AAP inhibitor -10, PABP polyA inh 18, PERK inh 0, PABP1 MLLE inh -2 and eIF4E 4G PPI 3.
For CCN(c1c(C)n(C)n(-c2ccccc2)c1=O)S(C)(=O)=O the results were eIF4H inh 7, M18AAP inhibitor -1, PABP polyA inh 1, PERK inh 1, PABP1 MLLE inh 52* and eIF4E 4G PPI -13.
`CCCCNC(=O)C(C#N)c1nc2ccccc2nc1N1CCN(Cc2ccc3c(c2)OCO3)CC1` (stereo unspecified) gave PABP1 MLLE inh -13.
For CCCCc1c(O)nc(SCC(=O)c2ccccc2)[nH]c1=O the results were eIF4H inh -1, M18AAP inhibitor 0, PABP polyA inh 7, PERK inh 0, PABP1 MLLE inh 39* and eIF4E 4G PPI 0.
O=C(COC(=O)c1ccccc1O)Nc1ncc(Cl)cc1Cl was read as eIF4H inh 74, M18AAP inhibitor 1, PABP polyA inh active, PERK inh 0, PABP1 MLLE inh 0 and eIF4E 4G PPI 20.
O=C(Nc1ccc(S(=O)(=O)N2CCCCC2)cc1)c1ccc(Cl)nc1 was read as PABP1 MLLE inh -7.
For COC(=O)[C@H]1C[C@@]2(O)CN(S(=O)(=O)c3ccc(C)cc3)C[C@@]2(OC(=O)NC2CC2)C[C@H]1C(=O)OC the results were PABP1 MLLE inh -2.
Screening COCCNC(=S)N(CCO)Cc1cc2cc3c(cc2[nH]c1=O)OCCO3 returned eIF4H inh 6, M18AAP inhibitor 16, PABP polyA inh -6 and PABP1 MLLE inh 39*.
`C[C@H](NC(=O)c1nc[nH]c1C(=O)N1CCN(c2ccccc2)CC1)c1ccccc1` gave PABP1 MLLE inh 8.
Screening CCn1ccnc1CN(C)Cc1nc(CCC(C)C)no1 returned eIF4H inh -5, M18AAP inhibitor -6, PABP polyA inh 0, PERK inh 0, PABP1 MLLE inh -4 and eIF4E 4G PPI 2.
CC(=O)Nc1ccc(N2C(=O)CSC2c2ccc(F)cc2)cc1 (stereo unspecified) was read as eIF4H inh 98*, M18AAP inhibitor 2, PABP polyA inh 73*, PERK inh 1, PABP1 MLLE inh 5 and eIF4E 4G PPI -11.
`O=C(CSc1ncnc2ccccc12)Nc1ccc2c(c1)OCCO2` gave eIF4H inh -3, M18AAP inhibitor -3, PABP polyA inh -8, PERK inh 0, PABP1 MLLE inh 17 and eIF4E 4G PPI 1.
Cc1nn2c3c(cnc2c1-c1ccc(Cl)cc1)C(=O)CC(c1ccco1)C3 (stereo unspecified) was read as eIF4H inh 61*, PABP polyA inh 32* and PABP1 MLLE inh -2.
Screening c1ccc(CN2CCC(=NNc3nc4ccccc4[nH]3)CC2)cc1 returned eIF4H inh 26, M18AAP inhibitor 28, PABP polyA inh 9, PERK inh 0, PABP1 MLLE inh -31 and eIF4E 4G PPI -8.
For Cc1occc1C(=O)Nc1sc2c(c1C(N)=O)CCCCC2 the results were eIF4H inh 17, M18AAP inhibitor 29*, PABP polyA inh 26, PERK inh 0, PABP1 MLLE inh 18 and eIF4E 4G PPI 3.
Screening C=CCOC(=O)C(C#N)c1nc2ccccc2nc1N1CCN(Cc2ccc3c(c2)OCO3)CC1 (stereo unspecified) returned eIF4H inh 69*, M18AAP inhibitor 6, PABP polyA inh 100*, PERK inh 0, PABP1 MLLE inh -10 and eIF4E 4G PPI -3.
Cc1ccccc1-n1c2nc(=O)n(C)c(=O)c-2cc2ccccc21 was read as eIF4H inh 83, M18AAP inhibitor 7, PABP polyA inh 66*, PERK inh 1, PABP1 MLLE inh -41 and eIF4E 4G PPI 16.
`CCN(CC)c1ccc2cc(C(C)=O)c(=O)oc2c1` gave eIF4H inh inconclusive, M18AAP inhibitor -7, PABP polyA inh inconclusive, PERK inh 0, PABP1 MLLE inh -64 and eIF4E 4G PPI 0.

High-throughput results (PubChem BioAssay)
